This note sets out measurements from PubChem BioAssay AID1476 (National Center for Advancing Translational Sciences (NCATS), 2009).

Among all 200,000 compounds or so, about 4,500 (2.2%) were called active. Another 12% or so got no clear call; they are omitted. This is one part of a sample in which actives are shown more often than they occur. Values without a mark were called inactive. Calls come from the whole dose curve; as a rule, active = well fitted inhibition curve with a large enough effect; inconclusive = small, poorly fitted or top-dose-only effect, or effect the other way; inactive = flat fitted curve, though single readings scatter.
Potency is the fitted concentration of half-maximal effect.

Sequence of Cruzipain (Trypanosoma cruzi) (P25779 123-467 limits assumed): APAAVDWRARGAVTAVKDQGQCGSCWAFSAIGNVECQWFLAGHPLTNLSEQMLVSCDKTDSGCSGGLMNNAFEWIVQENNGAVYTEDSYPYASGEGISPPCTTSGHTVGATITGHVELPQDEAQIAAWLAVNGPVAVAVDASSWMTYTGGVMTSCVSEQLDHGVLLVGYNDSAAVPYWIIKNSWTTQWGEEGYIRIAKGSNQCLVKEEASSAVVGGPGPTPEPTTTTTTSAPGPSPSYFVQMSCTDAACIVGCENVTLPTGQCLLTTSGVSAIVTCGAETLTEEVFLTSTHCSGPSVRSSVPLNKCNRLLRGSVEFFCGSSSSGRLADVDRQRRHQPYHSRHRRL

The target in this test is Cruzipain (Trypanosoma cruzi) (UniProt P25779). Nature of the test: qHTS Assay for Promiscuous and Specific Inhibitors of Cruzain (without detergent).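 For max response, negative = inhibition: plate controls were enzyme without inhibitor for no effect and buffer without enzyme for full effect.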 Note: nearly all actives have a fitted effect of over 40% in size. The following applies: purified cruzain, Z-FR-AMC fluorescence, no detergent. In short, it runs like this:
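Purified cruzain at 1.5 nM, pre-incubated 15 min with compound at room temperature in 100 mM sodium acetate pH 5.5, 5 mM DTT, 0.00005% Triton X-100. Reaction started with 2 uM Z-FR-AMC; AMC fluorescence increase over 60 s gives rate.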
With `COc1ccc(OC)c(CNC(=O)Cn2nc(C)c3c(C)n(-c4ccccc4)nc3c2=O)c1`, the max response, negative = inhibition was -8.59%. On the same count and under the same terms, next, `COc1ccc(-c2nnc(SCc3cccnc3)o2)cc1`: 15.4%; `c1ccc2c(c1)-c1ccccc1C2N1CC2CCC(CC2)C1`: 1.3%. As for `Cc1ccc(Oc2ccc3c(c2)C(=O)N(c2cccc4cccnc24)C3=O)cc1`, the Potency is 25.1 µM (active). As for `NS(=O)(=O)c1ccc(NC(=O)COC(=O)c2c3c(nc4ccccc24)/C(=C\c2ccc4c(c2)OCO4)CCC3)cc1`, the Potency is 20 µM (active). For `COc1ccc(C2CC(c3cccs3)=NN2C(=O)COC(=O)c2cc3ccccc3cc2O)cc1OC` (stereo not drawn), the Potency was 12.6 µM (active). For `O=C1OCCN1C(=O)[C@H]1[C@H](c2ccc(F)cc2)C(c2ccccc2)=NN1c1ccc(Br)cc1`, the Potency is 22.4 µM (active). For `CCc1ccc(CN(Cc2ccco2)C(=O)COc2ccc(Cl)c(C)c2)cc1`, the max response, negative = inhibition is -28.4%. On the same count and under the same terms, for `Cc1nn(-c2ccc(N3CCCCC3)nn2)c(C)c1CCC(=O)NCc1ccccc1F` the value was -5.41%.

Take `CC(=O)N1CCCc2ccc(NS(=O)(=O)c3ccc(F)cc3F)cc21`: the max response, negative = inhibition was 8.5%. On the same count and under the same terms, next, `O=C(COc1ccc(Cl)cc1)Nc1ccccc1OCc1cc(=O)n2ccccc2n1`: -0.406%; `O=C(CSc1nc2ccccc2nc1Cc1ccccc1)N1CCCCC1`: -0.222%. The same measure, in the same setting: for `O=C1/C(=C/c2ccc3c(c2)OCO3)CCC/C1=C\c1ccc2c(c1)OCO2` the value was -11.7%. Consider `COc1ccc(Oc2coc3cc(OC(=O)c4cncc(Br)c4)ccc3c2=O)cc1`, for which the max response, negative = inhibition is -23.9%. On the same count and under the same terms, for `Cc1ccc(NC(=O)c2ccc3[nH]c(C)cc(=O)c3c2)c(C)c1` the value was -6.14%. On to `Cc1sc(NC(=S)NC(=O)c2cccs2)nc1-c1ccc(CC(C)C)cc1`, for which the Potency is 10 µM (active).

In the case of `c1ccc(-c2csc(N3CCc4ccccc4C3)n2)cc1`, the Potency was 25.1 µM (active). Turning to `Cc1ccc(C(=O)NNC(=O)c2cc3cc4ccccc4nc3s2)cc1`, the Potency was 15.8 µM (active). As for `N#Cc1ccccc1Cn1cnc2nc3c(cc2c1=O)CCCC3`, the max response, negative = inhibition was 2.69%. For `COc1ccc(Br)cc1C1CC(=O)Nc2c1c(C)nn2-c1nc(C)cc(C)n1` (stereo not drawn), the max response, negative = inhibition was 3.34%. As for `Cc1ccc(-n2nc(C)c(C(=O)O)c2-n2cccc2)cc1`, the max response, negative = inhibition was 1.25%. The same measure, in the same setting: next, `CCC(=O)N1CCc2cc(S(=O)(=O)NC(CC(C)C)C(=O)NCCc3cccc(C)c3)ccc21` (stereo not drawn): -3.67%; `CC1CCc2noc(NC(=O)c3ccc([N+](=O)[O-])cc3)c2C1` (stereo not drawn): 3.94%. The same measure, in the same setting: for `CC(C)(C)c1ccc(C(=O)NCC(=O)OCN2C(=O)c3ccccc3C2=O)cc1` the value was 8.73%. As to `Cc1noc(C)c1COC(=O)c1cc2ccccc2cc1O`, the max response, negative = inhibition was -7.72%. On the same count and under the same terms, for `Cc1cccc(NC(=O)CSc2nc3c([nH]c4ccccc43)c(=O)n2-c2cc(C)cc(C)c2)c1` the value was -19.8%. As to `COc1cc(NC(=S)NCCSc2ccc(C)cc2)cc(OC)c1`, the Potency was 0.251 µM (active). As to `CN(C)c1ccc(-n2cccc2/C=N/n2cnnc2)cc1`, the max response, negative = inhibition was -10.4%. As for `COc1ccc(NC(=O)CN2C(=O)COc3ccc(S(=O)(=O)N4CCOCC4)cc32)cc1`, the max response, negative = inhibition was 4.14%. `COC(=O)c1nc2ccccc2s1`: the max response, negative = inhibition was -9.6%. `COc1ccc(Cl)cc1NC(=O)CCn1c(=O)c2cccn2c2ccccc21`: the max response, negative = inhibition was 26.4%. On the same count and under the same terms, for `Cc1ccc(C)n1-c1nnc(N2CCC(C(=O)NCc3ccc(F)cc3)CC2)s1` the value was 5.22%. `COc1ccc(-c2cccc(NS(=O)(=O)c3cc(C)c(OC)c(C)c3C)c2)nn1`: the max response, negative = inhibition is -5.81%. For the molecule `CCCOc1ccc(C(=O)Nc2ccc3oc(-c4cccc(Cl)c4Cl)nc3c2)cc1`, the max response, negative = inhibition was 7.94%. On to `CC1(C)CC(=O)c2c(n(S(=O)(=O)c3ccccc3)c3ccc(NS(=O)(=O)c4ccccc4)cc23)C1`, for which the Potency is 31.6 µM (active). As for `CCCN(CCC)CCCNC(=O)Cn1cc2c(n1)-c1c(oc(C(=O)N3CCCC3)c1C)CC2`, the max response, negative = inhibition was 2.15%. `CCOC(=O)C1CCN(c2nc3c(S(=O)(=O)c4ccc(CC)cc4)nnn3c3ccc(Cl)cc23)CC1`: the max response, negative = inhibition was -25.4%. On the same count and under the same terms, next, `COc1ccc(C2Sc3ccccc3NC3=C2C(=O)c2ccccc23)c(OC)c1OC` (stereo not drawn): -2.6%; `CCOC(=O)c1cc2c(=O)n3ccccc3nc2n(CCCOC)c1=NC(=O)C(C)(C)Oc1ccc(Cl)cc1`: 4%.

Turning to `O=C(Nc1c2c(nc3ccccc13)CCCC2)c1ccccc1Br`, the max response, negative = inhibition is 6.61%.

As to `O=c1c(O)c(Br)ccc2c(Br)c(O)c(O)c(O)c12`, the max response, negative = inhibition is -27.1%. On the same count and under the same terms, next, `Cc1ccc(C(=O)Nc2cc3c(cc2N2CCCC2)n(C)c(=O)c(=O)n3C)cc1`: -9.28%; `CCOC(=O)c1c(NC(=O)COc2cc(C)ccc2C(C)C)sc(C)c1C`: 8.07%; `O=C(Nc1c(C(=O)N2CCN(c3ccc(F)cc3)CC2)oc2ccccc12)c1ccco1`: -12.7%. In the case of `Cc1ccc(-c2nc(SCc3ccc(Br)cc3)n3[nH]c(=O)cc3n2)cc1`, the max response, negative = inhibition is -0.81%. On to `Cc1ccc(C(=O)COC(=O)C(Cc2c[nH]c3ccccc23)NC(=O)c2ccc(Br)cc2)cc1` (stereo not drawn), for which the Potency is 12.6 µM (active).

Consider `O=C(Nc1ccccc1)/C(=C/c1ccc([N+](=O)[O-])cc1)NC(=O)c1ccccc1`, for which the Potency is 10 µM (active). In the case of `CCc1nn(CC(=O)N2CCN(c3cc(C)ccc3C)CC2)c(=O)c2cc3occc3n12`, the max response, negative = inhibition is 6.7%. The same measure, in the same setting: for `CSc1nc(Nc2ccc(F)cc2)cc(-c2ccccc2)n1` the value was -2.64%. Still for that read-out and setting: next, `CCOC(=O)c1ccc(NC(=O)CCn2c(=O)oc3ccccc32)cc1`: -3.92%. The same measure, in the same setting: for `CC1CCN(c2nc3ccc(C(=O)N4CCN(c5ccccc5)CC4)cc3s2)CC1` the value was -2.72%; for `COc1ccc(-c2nn3c(=O)cc(CN4CCN(C(=O)c5ccc(OC)c(OC)c5)CC4)nc3s2)cc1`, -11%. For `COc1ccccc1C1=Nc2cccc3cccc(c23)N1`, the Potency was 12.6 µM (active). Turning to `O=C(CC1C(=O)N(c2ccccc2)C(=O)N1CCc1cccs1)Nc1ccc(F)cc1` (stereo not drawn), the max response, negative = inhibition was 2.56%.

Turning to `Oc1ccc(-c2nc3ccc(Cl)cn3c2Nc2ccc3c(c2)OCO3)cc1`, the max response, negative = inhibition was -3.92%. Same read-out and setting: for `COc1cccc(NC(=S)NCCCN2CCOCC2)c1` the value was 9.47%; for `Cc1cc(Br)ccc1NC(=O)Cn1cnc2sc(C)c(S(=O)(=O)N3CCN(C)CC3)c2c1=O`, -2.69%; for `COc1cccc(NC(=O)c2csnn2)c1`, -5.7%. As for `Cc1ccc(S(=O)(=O)n2nc(C)c(S(=O)(=O)N3CCCCCC3)c2C)cc1`, the max response, negative = inhibition is -10.4%. Take `CCCc1nc(NCc2ccc3c(c2)OCO3)c2nnn(Cc3ccccc3Cl)c2n1`: the Potency is 7.94 µM (active). In the case of `COc1cccc(/C=N\NC(=O)C2=NNC(=O)C2C)c1O` (stereo not drawn), the max response, negative = inhibition was 14.7%. The same measure, in the same setting: for `COC(=O)C(C)Oc1ccc2c(-c3cccc([N+](=O)[O-])c3)cc(=O)oc2c1` (stereo not drawn) the value was 0.187%. As for `Clc1ccccc1SCc1nc2ccccc2[nH]1`, the max response, negative = inhibition was -0.47%. Same read-out and setting: next, `COc1ccc(CNC(=O)c2ccc3c(c2)nc2n3CCOC2)c(OC)c1`: -7.25%; `CCOC(=O)c1ccc(NC(=O)CC2C(=O)N(c3cccc(OC)c3)C(=O)N2C2CCCCC2)cc1` (stereo not drawn): -1.66%. For `Cc1c(C(=O)N2CCCC2)oc2c1-c1nn(CC(=O)NCc3ccc(OC(C)C)cc3)cc1CC2`, the max response, negative = inhibition is 21.1%. Same read-out and setting: for `Cc1ccc(S(=O)(=O)N(Cc2nc(-c3ccc(Cl)cc3)no2)C2CCCCC2)cc1` the value was -17.5%; for `CNc1nc(-c2ccccc2OC)nc2ccccc12`, -18.4%; for `Cc1cc(NS(=O)(=O)c2ccc(NC(=O)c3ccccc3C)cc2)nc(C)n1`, 11.3%. On the same count and under the same terms, for `COc1ccc(CCNC(=O)CCCn2c(=O)c3ccccc3n(Cc3ccc(F)cc3Cl)c2=O)cc1OC` the value was 13.2%; for `CNC(=O)/C(=C\C=C\c1ccccc1)NC(=O)c1ccc([N+](=O)[O-])cc1`, 1.75%. In the case of `CCN(CC)C(=O)CSc1nc2ccccc2o1`, the Potency was 3.16 µM (active). As for `CC(C)c1ccc(Nc2nnc(SCC(=O)c3nnc(-c4ccccc4)o3)s2)cc1`, the Potency is 12.6 µM (active). As for `Cc1cc(C)cc(NS(=O)(=O)c2cc3c(cc2C)NC(=O)CO3)c1`, the max response, negative = inhibition is 6.94%. With `N/C(=N\c1nc2ccccc2o1)NC(=O)C(Cc1ccccc1)N1C(=O)c2ccccc2C1=O` (stereo not drawn), the Potency is 25.1 µM (active).

On to `Cc1nnc(NC(=O)/C=C/c2ccco2)s1`, for which the max response, negative = inhibition was -4.39%. Same read-out and setting: for `Cc1cc(C)cc(NC(=O)CSc2nc(=O)n(CCN3CCOCC3)c3c2CCC3)c1` the value was -7.74%; for `O=C1CSC2(C(=O)N(Cc3ccccc3)c3ccccc32)N1c1cccc(F)c1` (stereo not drawn), 2.62%; for `COC(=O)c1cnc(N2CCN(c3ccccc3OC)CC2)c2ccccc12`, 5.66%.

With `O=S(=O)(NCC(c1ccccc1)N1CCc2ccccc21)c1ccccc1` (stereo not drawn), the max response, negative = inhibition is 4.54%. The same measure, in the same setting: next, `Cn1c(=O)cc(OCC(=O)N2CCN(c3ccccc3)CC2)c2ccccc21`: 3.14%. As to `CSc1ccc(C2C(C(=O)Nc3ccccc3)=C(C)Nc3nc4ccccc4n32)cc1` (stereo not drawn), the max response, negative = inhibition was -7.45%.

As to `CC1(c2ccccc2)CC(C)(C)N(C(=O)c2cc([N+](=O)[O-])cc([N+](=O)[O-])c2)c2ccccc21` (stereo not drawn), the Potency was 25.1 µM (active). In the case of `O=C(Cn1ncc2c3ccccc3n(Cc3ccccc3)c2c1=O)NC1CCCCCC1`, the max response, negative = inhibition is 10.4%. On to `Cc1ccc(-c2nc(CS(=O)(=O)CC(=O)NCc3ccccc3Cl)c(C)o2)cc1`, for which the max response, negative = inhibition was -2.75%. The same measure, in the same setting: next, `Cc1ccc2oc3c(c(=O)c2c1)C(c1ccc(O)cc1)N(Cc1ccc2c(c1)OCO2)C3=O` (stereo not drawn): 3.18%. On to `Cc1ccccc1-n1c(=O)c2ccccc2n(Cc2ccc(F)cc2)c1=O`, for which the max response, negative = inhibition was 6.2%.

As to `Cc1ccc(NC(=S)N/N=C2/CCCc3c(C)cc(C)cc32)cc1`, the Potency was 31.6 µM (active).
